Compounds with a hit are over-represented: about 8.2% of the library has one in this group of screens.
ELG1 DNA repair: qHTS screen for small molecules that inhibit ELG1-dependent DNA repair in human embryonic kidney (HEK293T) cells expressing luciferase-tagged ELG1 | HEK293T ELG1-luciferase reporter, luminescence, 16 h; DNA damage induced by 5-fluorouridine | Potency, µM (highest dose often 46.1 µM), without a hit: at the top dose activity change, negative = inhibition, usual class: inhibitors | hit rate 2.3% among 330,000; note: % is set by controls: 0 for no effect and ±100 for the full control effect; nearly all actives have a fitted effect of over 55% in size
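HEK293T cells expressing luciferase-tagged ELG1 (2,000/well) received 5-Fluorouridine plus compound or DMSO for 16 hr at 37 °C. Luciferase was read by ONE-Glo luminescence after 30 min at room temperature.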
KB-3-1 tox: qHTS assay for MDR1-selective chemotherapeutics: Primary screen using the parental adenocarcinoma cell KB-3-1; KB-3-1 viability, CellTiter-Glo ATP luminescence, 72 h; Potency, µM (top dose mostly 46.1 µM), most hits filed as cytotoxic; hit rate 1.4% among 400,000; AID 1347075, 2019; note: % is set by controls: 0 for no effect and ±100 for the full control effect; nearly all actives have a fitted effect of over 60% in size
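Luminescent ATP read-out (CellTiter-Glo) measures survival of drug-naive KB-3-1 cells after 72 h compound exposure at 37 °C. Titration series was screened from lowest to highest concentration, with DMSO vehicle plates as background controls.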
KB-V1 MDR tox: qHTS assay for MDR1-selective chemotherapeutics: Primary screen using the drug-selected MDR subline cells KB-V1 | hit rate 3.4% among 400,000 | KB-V1 MDR cells viability, CellTiter-Glo, 72 h | AID 1347076, 2019 | Potency, µM (doses to about 46.1 µM), actives largely listed as cytotoxic; note: % is set by controls: 0 for no effect and ±100 for the full control effect; nearly all actives have a fitted effect of over 60% in size
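KB-V1 MDR subline cells in DMEM (phenol-red free, 10% FBS) exposed to compounds in qHTS concentration series for 72 h at 37 degrees C. Viability read by CellTiter-Glo luminescence; concentration-effect curves fitted after normalization and correction.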
SW480 rerep: A quantitative high throughput screen for small molecules that induce DNA re-replication in SW480 colon adenocarcinoma cells | hit rate 1.8% among 340,000 | SW480 DNA re-replication, Hoechst DNA content imaging, 48 h | Potency, µM (series often up to 46.1 µM), for the others: at the highest dose re-replication activation, hits mostly activators | AID 624297, 2012; note: % of control where 0% means no effect; nearly all actives have a fitted effect of over 55% in size
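Hoechst fluorescence of nuclei (405 nm excitation, 500-530 nm emission) measured by plate-scanning imager after 48 hr compound exposure at 37 C; re-replication scored as increased number of nuclei with elevated intensity.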
MCF10A rerep: A quantitative high throughput screen for small molecules that induce DNA re-replication in MCF 10a normal breast cells. Potency, µM (top dose mostly 46.1 µM), inactives show at the top dose activity, positive = re-replication, usual class: activators. hit rate 2.9% among 350,000. MCF 10A DNA re-replication, Hoechst nuclear intensity, 48 h; note: % of control where 0% means no effect; nearly all actives have a fitted effect of over 50% in size
Active calls of the source: *; i = inactive; ? = inconclusive; . = no result shown; [ ] = dose if it differs, or a comment. Calls come from the whole dose curve; as a rule, active = well fitted curve in the direction sought with a large enough effect; inconclusive = small, poorly fitted or top-dose-only effect, or another doubt; inactive = no such curve, though single readings can be large; an effect the other way counts as inactive or inconclusive. Potency is the fitted concentration of half-maximal effect.

SMILES | ELG1 DNA repair | KB-3-1 tox | KB-V1 MDR tox | SW480 rerep | MCF10A rerep
O=C(CCNS(=O)(=O)c1ccccc1)NNC(=O)COc1ccc(Cl)cc1 | -1% | i | ? | -4% | 6%
CCOC(=O)c1c(NC(=O)c2cccnc2)sc(C)c1C | -17% | i | i | 1% | 5%
Cc1ccccc1-n1ncc2c(SCC(=O)NCc3cccs3)ncnc21 | -29% | 5.2µM* | 7.3µM* | 21µM* | 13µM*
COc1ccc(NS(=O)(=O)c2ccc(-c3cnc(C4CC4)o3)cc2)cc1OC | 1.8µM* | 2.1µM* | ? | 3% | ?
COc1ccc(CCNC(=O)c2ccc(CNS(=O)(=O)c3cccc(Cl)c3)cc2)cc1OC | 23µM* | i | ? | 1% | ?
COc1cccc(C2CC(=O)Nc3c2c(=O)nc2c(C)cccn32)c1 (centres undefined) | . | i | i | . | .
CN(Cc1cn(C)c2ccccc12)C(=S)Nc1cc(F)cc(F)c1 | -5% | ? | 18µM* | -57% | -65%
Cn1c(=O)c2cc(NC(=O)NCc3ccc(Cl)cc3Cl)ccc2n1Cc1ccccc1 | . | i | i | . | .
Cc1c(N(C)S(=O)(=O)c2ccc(Cl)c(C(=O)N3CCC(C(N)=O)CC3)c2)c(=O)n(-c2ccccc2)n1C | -15% | i | i | 6.5µM* | 8%
Cc1cc(C)c(C)c(N=Nc2nc3ccccc3n2C)c1C | ? | ? | ? | ? | 21%
CC(=O)Nc1ccccc1OCC(=O)c1cc(C)n(Cc2cccs2)c1C | ? | 4.6µM* | ? | 1% | 14%
O=C(N/N=C/c1ccc(-c2ccccc2Cl)o1)c1ccccc1 | -15% | ? | ? | ? | 29µM*
CC(C)c1ccccc1-n1c(SCC(=O)N2CCN(c3ccccc3)CC2)nnc1-c1cccnc1 | -14% | ? | i | 2% | -9%
CCN(CC)CCCNC(=O)c1cc2c(-c3cccc(OC)c3)nn(C)c2s1 | ? | i | i | ? | ?
Cc1ccc(OCc2cc(C(=O)N(C)Cc3cnn(-c4ccccc4C)c3)no2)cn1 | ? | 18µM* | ? | 1% | 10%
CC1=C(/C=N/Nc2ccc([N+](=O)[O-])cc2[N+](=O)[O-])C(C)(C)CCC1 | 1% | 16µM* | ? | 2% | 15%
O=C(c1ccoc1)N1CCC(CO)(CCc2ccccc2)CC1 | -19% | i | i | 10%[1.84 µM] | 3%
COc1ccc([C@H]2CC(=O)C=C(c3cc(C=O)ccc3OC)C2)cc1 | -25% | 16µM* | ? | 9.2µM* | ?
CCCCCCCCCCOCC(O)CN (centres undefined) | . | . | . | 0% | ?
c1ccc2c(c1)OCCOCCOCCOCCOc1ccccc1OCCOCCOCCO2 | -27% | 26µM* | 3.7µM* | ? | 3%
CN1N=C2c3ccccc3CCC2C1c1ccc(F)cc1 (centres undefined) | ? | i | i | -20% | 8%
O=S(=O)(C/C(=C/CO)S(=O)(=O)c1ccccc1)c1ccccc1 | ? | ? | ? | 1.2µM* | 0.82µM*
CC(C)(C)CC(=O)NC1CC(=O)N(c2ccc3c(c2)OCCO3)C1 (centres undefined) | . | i | ? | . | .
Cc1ccc(Cl)cc1N1CCN(C(=O)C2CCN(S(=O)(=O)c3c(C)nn(C)c3C)CC2)CC1 | 18µM* | i | i | ? | ?
CC(C)(C)OC(=O)N1CCC(c2nnc(SCc3cccc(Cl)c3)o2)CC1 | . | i | 18µM* | . | .
CC1(C)CC(N2CCCC2)=CC(=[N+]2CCCCC2)C1 | 1.2µM* | 5.2µM* | i | 3% | ?
CC(=O)Nc1ccc(S(=O)(=O)N(CCCN2CCOCC2)Cc2cccs2)cc1 | 12% | i | i | 7% | 1.2µM*
CCc1ccc(C(=O)NNc2ccc(F)cc2)cc1 | 7% | ? | i | ? | ?
COc1cccc(C(=O)NNc2nc(C)cc(C)n2)c1 | 22% | i | ? | 0.52µM* | ?

Bioassay records as filed in PubChem.
